Screening results: PubChem, National Center for Advancing Translational Sciences (NCATS)
This is a sample that favours compounds with a hit; in the whole collection about 9.4% have one here.
NPC1 prom act – qHTS Assay for NPC1 Promoter Activators. Huh7 NPC1 promoter luciferase reporter, 24 h. Potency, µM (series often up to 9.22 µM), hits mostly activators. actives 2.4% (n = 320,000); note: nearly all actives have a fitted effect of over 60% in size
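Quantitative HTS used a cell-based reporter: Huh7 cells stably bearing the NPC1 promoter upstream of luciferase were treated with compounds for 24 h, and promoter activation was read as luminescence.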
Rab9 prom act – qHTS Assay for Rab9 Promoter Activators; Huh7 Rab9 promoter-luciferase reporter, luminescence, 24 h; Potency, µM (highest dose often 9.22 µM), most hits filed as activators; actives 2.8% (n = 320,000); AID 485297, 2010; note: nearly all actives have a fitted effect of over 60% in size
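Luciferase signal after 10 min detection reagent at ambient indicates Rab9 promoter upregulation; stably transfected Huh7 cells were treated 24 h with compound in DMSO at 37 °C, 5% CO2.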
SMN2 splice enh – qHTS Assay for Enhancers of SMN2 Splice Variant Expression; actives 2.8% (n = 210,000); Potency, µM (series often up to 46.1 µM), hits mostly activators; HEK293 SMN2-luciferase splicing reporter, luminescence, 30-36 h; note: nearly all actives have a fitted effect of over 55% in size
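HEK293 cells carry an SMN2 minigene-luciferase reporter in which exon 7 inclusion puts luciferase in frame. Cells were seeded at 2000 cells/well, attached for 10-12 hours, then exposed to compounds for 30-36 hours at 37C before ONE-Glo luminescence.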
ELG1 repair inh – qHTS screen for small molecules that inhibit ELG1-dependent DNA repair in human embryonic kidney (HEK293T) cells expressing luciferase-tagged ELG1. HEK293T ELG1-luciferase reporter, luminescence, 16 h; DNA damage induced by 5-fluorouridine. Potency, µM (highest dose often 46.1 µM), actives largely listed as inhibitors. actives 2.3% (n = 330,000); note: nearly all actives have a fitted effect of over 55% in size
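5-Fluorouridine DNA damage + compound/DMSO, 2,000 cells/well, 16 h, 37 °C/5% CO2. ONE-Glo, 30 min RT, luminescence. Readout = decrease in reporter signal.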
ELG1 genotox – qHTS screen for small molecules that induce genotoxicity in human embryonic kidney (HEK293T) cells expressing luciferase-tagged ELG1. HEK293T ELG1-luciferase reporter, luminescence, 16 h. Potency, µM (highest dose often 46 µM), actives largely listed as activators. actives 1.3% (n = 330,000). AID 504466, 2011; note: nearly all actives have a fitted effect of over 60% in size
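Screening used a luciferase reporter fused to human ELG1 in HEK293T cells. Luminescence was read on a CCD plate imager after 16 hr exposure and 30 min ONE-Glo incubation.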
FLuc counter – qHTS profiling assay for firefly luciferase inhibitor/activator using purifed enzyme and Km concentrations of substrates (counterscreen for miR-21 project) | purified FLuc, Km substrates, luminescence inhibition | Luciferin 4-monooxygenase (Photinus pyralis), P08659 | actives 6.9% (n = 360,000) | Potency, µM (doses to about 57.5 µM), most hits filed as inhibitors; note: nearly all actives have a fitted effect of over 55% in size
Target sequence (P08659 whole entry, looked up): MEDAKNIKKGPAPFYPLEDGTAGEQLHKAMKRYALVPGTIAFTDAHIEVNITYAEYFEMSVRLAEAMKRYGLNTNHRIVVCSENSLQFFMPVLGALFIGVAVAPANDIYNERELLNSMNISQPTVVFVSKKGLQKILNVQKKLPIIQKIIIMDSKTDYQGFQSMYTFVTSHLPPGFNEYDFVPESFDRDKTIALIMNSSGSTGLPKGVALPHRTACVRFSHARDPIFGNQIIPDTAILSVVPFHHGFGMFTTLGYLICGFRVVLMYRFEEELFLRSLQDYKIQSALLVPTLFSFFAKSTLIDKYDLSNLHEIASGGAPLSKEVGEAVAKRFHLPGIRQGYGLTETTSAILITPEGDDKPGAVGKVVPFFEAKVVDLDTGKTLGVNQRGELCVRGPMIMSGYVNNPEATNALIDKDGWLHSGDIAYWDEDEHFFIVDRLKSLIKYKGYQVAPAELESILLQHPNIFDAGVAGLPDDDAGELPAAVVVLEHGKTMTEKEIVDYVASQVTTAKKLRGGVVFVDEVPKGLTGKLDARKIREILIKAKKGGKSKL
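Biochemical qHTS of compounds, final roughly 60 µM downward over six points, against 10 nM purified firefly luciferase using Km concentrations of substrates (10 uM D-luciferin, 10 uM ATP) in Tris acetate pH 7.5 buffer; luminescence output.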
Hits are given with their value; . = inactive; ? = inconclusive; / = not tested or not shown; [ ] = another dose, or the depositor's remark. Calls come from the whole dose curve; as a rule, active = well fitted curve in the direction sought with a large enough effect; inconclusive = small, poorly fitted or top-dose-only effect, or another doubt; inactive = no such curve, though single readings can be large; an effect the other way counts as inactive or inconclusive.

SMILES	NPC1 prom act	Rab9 prom act	SMN2 splice enh	ELG1 repair inh	ELG1 genotox	FLuc counter
O=[N+]([O-])c1cc(/C=N/N2CCCCC2)ccc1Cl	.	?	?	?	?	?
CC(=O)c1c(C)[nH]c(C(=O)COC(=O)CCCOc2ccccc2)c1C	.	.	.	.	.	.
CCN(CC)S(=O)(=O)c1cc(C(=O)Nc2ccccc2[N+](=O)[O-])ccc1Cl	?	?	.[1.84 µM]	?	?	9.5µM
CC(C)c1ccc(NC(=O)C2CCN(S(=O)(=O)c3cccc4nsnc34)CC2)cc1	/	/	.	/	/	.
O=C(Cn1cc(C(=O)c2cccs2)c2ccccc21)Nc1ccc(Br)cc1	/	/	.	/	/	.
COc1cccc(OCCSc2nnc3sc4ccccc4n23)c1	.	.	?	.	?	19µM
COc1ccc(-c2cc(C(=O)Nc3ccn(Cc4ccc(C)cc4)n3)no2)cc1OC	/	/	.	/	/	.
Nc1nccc(Nc2ccc(S(N)(=O)=O)cc2)n1	/	/	.[9.22 µM]	/	/	/
C=C(C)C(=O)N1CC2(CC(c3cccc(NC(=O)/C=C\C=C/C)c3)=NO2)C[C@H]1C(N)=O (stereo partly drawn)	.	.	/	?	.	16.9µM
COCCn1c(SCC(=O)Nc2ccc(NC(=O)c3ccco3)c(OC)c2)nc2ccccc2c1=O	.	.	.	.	.	.
O=C(CCc1ccccc1)OCCOC(=O)CCc1ccccc1	.	.	/	.	.	.
CCc1ccc2nc(N(Cc3cccnc3)C(=O)c3ccc(C#N)cc3)sc2c1	/	/	/	/	/	.
COc1cc(SC)ccc1C(=O)Nc1ccc(OCC(=O)N2CCOCC2)cc1	2.8µM	1.8µM	/	?	?	0.48µM
Cc1ccc(Nc2nc(N)c([N+](=O)[O-])c(NCCO)n2)cc1C	.	.	/	?	.	15.1µM
Cc1ccc(CSc2nnc(SCC(=O)N/N=C/c3ccc(C(=O)O)cc3)s2)cc1	.	.	/	?	.	0.239µM
CCOC(=O)C1(Cc2cccc(OC)c2)CCN(C2CCOCC2)CC1	?	?	/	?	?	3.01µM
CC[C@]1(c2ccccc2OC)ON(c2ccccc2C(F)(F)F)C1=O	.	.	/	?	.	.
CCOC(=O)c1ccc(CN(Cc2ccccc2C)S(=O)(=O)c2ccc(C(C)(C)C)cc2)cc1	/	/	/	/	/	.
COc1ccc(OC)c(NC(=O)c2c(N3CCCC3=O)c3cc(OC)ccc3n2C)c1	/	/	/	/	/	.
Cn1cccc1C(=O)NC(=O)COC(=O)C12CC3CC(CC(O)(C3)C1)C2	.	.	.	?	9.2µM	6µM
COc1cccc(CNC(=O)Cn2nc(N3CCN(c4ccccc4OC)CC3)ccc2=O)c1	/	/	/	/	/	.
O=C(NC1CCCCC1)C(=S)NC1CCCCC1	2.82µM	3.55µM	14.1µM	?	?	?
Cc1cc(C(=O)NC2CCCN(Cc3ccc(Cl)cc3)C2)no1 (stereo not drawn)	.	.	/	.	.	.
CCc1ccc(S(=O)(=O)n2c(C)nc3ccccc32)cc1	.	.	/	.	.	.
CCc1nnc(NC(=O)c2ccc(OC)cc2OC)s1	0.45µM	0.45µM	2µM	?	?	2.1µM
SMILES	NPC1 prom act	Rab9 prom act	SMN2 splice enh	ELG1 repair inh	ELG1 genotox	FLuc counter
O=C(Nc1ccc(F)cc1F)Nc1sccc1-c1nc2ccccc2s1	.	.	/	.	.	.
NC(=S)N/N=C1\CCOc2ccc(Cl)cc21	.	.	/	21µM	.	.
Cc1ccc2nc(-c3ccncc3)cc(C(=O)N3CCOCC3)c2c1	.	.	/	.	.	.
Cc1noc(C)c1S(=O)(=O)N(CC(=O)NCc1ccccc1Cl)c1ccc(C(C)C)cc1	/	/	.	/	/	.
CCOc1ccc(CC(=O)Nc2ccc(-c3ccc4nnc(C)n4n3)cc2)cc1	.	.	.	?	21µM	.
CN1/C(=C\C(=O)CSc2nnc(NCc3ccccc3)s2)C(C)(C)c2ccccc21	.	.	.	18µM	.	?
COc1cccc(NC(=O)c2oc3ccccc3c2NC(=O)c2ccc(OC(C)C)cc2)c1	/	/	.	/	/	2.7µM
CCCCOC(=O)CSc1nnc(-c2ccc(C)cc2)o1	/	/	.	/	/	?
COc1cccc(NC(=O)Cn2c(=O)n(Cc3ccco3)c(=O)c3cc(OC)c(OC)cc32)c1	/	/	.	/	/	.
O=C(Nc1ccc(-c2cn3ccccc3n2)cc1)c1cccs1	1.8µM	3.5µM	11µM	?	?	1.9µM
Cc1ccc2c(COC(=O)C3=COCCO3)cc(=O)oc2c1	3.16µM	0.794µM	?	?	1.84µM	0.849µM
COc1ccc(CCNc2oc(COc3ccccc3F)nc2C#N)cc1OC	.	.	.	23µM	.	.
CCCN1C(=O)c2ccc(C(=O)Nc3ccccc3C(=O)O)cc2C1=O	?	.	/	?	.	3.8µM
Cc1nc(N2CCCC2)ncc1C(=O)NCc1ccc(Cl)cc1	/	/	/	/	/	.
CCN(CC)c1ccc(CNc2ccc(Br)cn2)cc1	?	.	?	?	10µM	?
Cc1cc(=O)oc2cc(OCC(=O)c3ccccc3)ccc12	.	.	/	.	.	.
Cc1ccnc(Nc2nc(-c3c(C)nc4sccn34)cs2)c1	.	.	.	26µM	.	8.5µM
Cc1nn(C)c(C)c1S(=O)(=O)N(CC(=O)NCCc1ccc(Cl)cc1)c1ccc(C(C)C)cc1	/	/	.	/	/	.
O=C(/C=C/c1ccc2c(c1)OCO2)c1ccc[nH]1	3.16µM	?	15.8µM	?	?	2.13µM
COC(=O)c1ccc(N2OC3(C)C=CC2CC3)cc1 (stereo not drawn)	.	?	?	?	?	21µM
Cc1ccnc(NC(=O)C2COc3ccccc3O2)c1 (stereo not drawn)	2.82µM	3.55µM	?	?	?	9.53µM
COc1cccc(CNC(=O)CCn2c(=O)c3cccn3c3ccc(F)cc32)c1OC	/	/	/	/	/	.
CC(C)Oc1ccc(/C=N/NC(N)=S)cc1	?	?	?	?	.	15µM
Cc1ccc2nc(SCc3nc4c(cnn4-c4ccccc4)c(=O)[nH]3)[nH]c2c1	.	.	.	.	.	?
Cn1nnc2c(NCCc3ccccc3)ncnc21	/	/	/	/	/	.
O=C(Nc1cccc(-c2cn3ccccc3n2)c1)c1cnccn1	.	.	?	?	.	12µM
